Compound activity deposited in PubChem BioAssay by several laboratories.
TWEAK-Fn14 inh = inhibitors of TWEAK-Fn14 signaling, primary screen, luciferase reporter cells, uHTS; actives 2% (n = 360,000); TWEAK-stimulated Fn14 reporter cells, luciferase luminescence, 8 h; inhibition, % at 10 µM; in the data active means inhibition above about 50%
EBV LMP1 NFkB = EBV LMP1-driven NF-kappaB luciferase reporter inhibitors, primary screen, cell-based, luminescence, single point | LMP1-induced NF-kappaB luciferase reporter cells | inhibition, % at 12.5 µM | actives 0.69% (n = 350,000); in the data active means inhibition above about 41%; inconclusive means no clear call, values can overlap the other calls;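 further: 0% = neutral control wells and 100% = reference inhibitor control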
TROY NFkB inh = inhibitors of TROY-driven NF-kB signaling, primary screen, Q293 LMP1-TROYcd cells, NF-kB luciferase, uHTS | AID 1347056, 2019 | actives 0.98% (n = 360,000) | Q293 LMP1-TROYcd NF-kB luciferase reporter, 4 h | inhibition, % at 10 µM;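 active means compounds whose plate-normalised and pattern-corrected inhibition of the luciferase reporter signal at the single screening dose is 50% or more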
LGR2 antag = inhibitors of bursicon-induced LGR2 CRE-luciferase signal, primary screen, cell-based, HEK293, CRE-luciferase reporter, bursicon stimulation | Drosophila bursicon receptor LGR2 (rickets) | bursicon-stimulated, 4 h | inhibition, % at 9.99 µM | actives 0.35% (n = 380,000) | AID 720647, 2013;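 active means drop in luminescence signal, shown as inhibition above about 50% in the replicate tests, limit read from the data, passing the limit was not always enough; inconclusive means probably only some replicates passing the limit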;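 further: agonist challenge used bursicon conditioned medium at about half maximal strength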
EWS-Fli block = EWS/Fli-driven NR0B1 reporter inhibitors, primary screen, A673 cells, NR0B1 luciferase, luminescence, MLPCN library; AID 651661, 2012; inhibition, % at 12.6 µM; viability-normalised; actives 0.67% (n = 350,000);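 active means mean inhibition of at least 50% after viability correction, with every replicate also passing that limit; inconclusive means mean reaches 50% but only one of two replicates passes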;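 further: firefly luciferase signal divided by Alamar Blue viability fluorescence both relative to DMSO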
Starred values were filed as active, the others as inactive; u = inconclusive; x = no result shown. Only some compounds are listed: those with a hit (about 2.5% of all), similar ones and a draw of the others.

SMILES	TWEAK-Fn14 inh	EBV LMP1 NFkB	TROY NFkB inh	LGR2 antag	EWS-Fli block
CC(CC(=O)c1cccs1)CC(=O)c1cccs1	18	-22	-74	-41	-61
CC(=O)Nc1nc2c(s1)CCc1ccccc1-2	57*	-4	-15	-9	x
CCOc1ccc(N/C(SCc2cccc([N+](=O)[O-])c2)=C(/C#N)C(N)=O)cc1	8	-6	11	28	-4
NS(=O)(=O)c1ccc(CCNC(=O)/C=C/c2ccc(S(=O)(=O)N3CCOCC3)cc2)cc1	84*	5	-14	-2	-1
O=C(Nc1cccc2ncccc12)c1cc2ccccc2o1	13	0	6	x	x
COc1ccc(N2CCN(CCCNC(=O)CCCn3c(=O)[nH]c4ccsc4c3=O)CC2)cc1	-6	-3	4	x	x
COc1cccc(-c2cnc3c(c2)C(=O)N([C@@H](C)CO)C[C@@H](C)[C@H](CN(C)C(=O)Nc2ccccc2F)O3)c1	x	x	x	-16	2
O=S(=O)(Nc1nc2ccccc2nc1N1CCc2ccccc2C1)c1ccc(Br)cc1	78*	-14	14	-22	x
COc1cccc(/C=C(/C#N)c2nc3ccccc3[nH]2)c1OC(C)C(=O)O (configuration not stated)	-17	-12	-14	-4	-18
CCC(=O)N1C[C@H](O)COC[C@H]2O[C@@H](CC(=O)NCC3CCCCC3)CC[C@@H]21	x	x	x	-11	3
O=C(C[C@H]1CC[C@H](NS(=O)(=O)c2ccccc2)[C@H](CO)O1)N1CCC(Cc2ccccc2)CC1	x	x	x	9	6
Cc1ccc(-c2cn(-c3ccccc3)c(=S)[nH]2)cc1C	68*	-37	50	-25	-26
C[C@@H]1CN([C@H](C)CO)C(=O)c2cc(NC(=O)NC3CCCCC3)ccc2O[C@@H](C)CCCCO[C@@H]1CN(C)C(=O)CCC(F)(F)F	x	x	x	-1	-4
O=C(NCCc1ccccc1)C(c1cccs1)N(C(=O)CCl)c1ccc(Cl)cc1 (configuration not stated)	64*	-4	-22	10	x
Cc1ccc2nc(NC(=O)CSCC(=O)OCC(=O)c3ccc(Br)cc3)sc2c1	74*	29	64*	x	x
CCN1/C(=C/c2ccc3cc(C)ccc3[n+]2CC)Sc2cc(C)ccc21	32	15	30	22	59*
COc1ccc(NC(=O)Nc2cccnc2)cc1	-31	-1	-8	-24	-24
Cc1cc(N2CCN(C)CC2)ccc1NC(=O)c1c2c(nc3ccccc13)CCN(Cc1ccccc1)C2	12	77*	-85	x	x
COc1cccc(CNC(=O)C[C@@H]2CC[C@@H](NC(=O)C3CCOCC3)[C@@H](CO)O2)c1	x	x	x	3	1
C[C@@H]1CCCCO[C@H](CN(C)CC2CCCCC2)[C@H](C)CN([C@@H](C)CO)C(=O)c2cc(NC(=O)Nc3ccc(C(F)(F)F)cc3)ccc2O1	x	x	x	-4	81*
CC(=O)Nc1ccc(NC(=O)C2(C)Cc3c(-c4cccc(NC(C)=O)c4)ccnc3O2)cc1 (configuration not stated)	-13	x	7	-10	-2
Cn1c2ccccc2c2cc(/C=N/NC(=O)c3ccccc3F)ccc21	-32	-4	-76	-6	x
CCOc1ccc2nc(N3CCC(C(=O)N4CCN(c5ncccn5)CC4)CC3)sc2c1	0	-1	-23	-49	-26
Cc1ccc(C(=O)C2C(=O)C3CCC2C3)cc1 (configuration not stated)	63*	x	-19	63*	19
O=C(C[C@@H]1C=C[C@@H](NS(=O)(=O)c2ccc(F)cc2)[C@@H](CO)O1)N1CCC(Cc2ccccc2)CC1	x	x	x	28	14
SMILES	TWEAK-Fn14 inh	EBV LMP1 NFkB	TROY NFkB inh	LGR2 antag	EWS-Fli block
CCc1ccc(NC(=S)/N=C(\N)Nc2nc(C)c3cc(CC)ccc3n2)cc1	57*	11	41	-18	-4
COc1ccc2c3c([nH]c2c1)[C@@H](CO)N(C(=O)CC1CC1)CC31CN(C(=O)CC2CC2)C1	x	x	x	4	-2
C[C@@H](NC(=O)[C@@H]1[C@@H](CO)[C@@H]2Cn3c(cccc3=O)[C@@H]2N1CC1CCCC1)c1ccccc1	x	x	x	10	22
CCCNC(=O)N1CC2(C1)[C@@H](c1ccccc1)[C@@H](CO)N2CC1CC1	x	x	x	6	1
COc1ccc(CNCCC(c2ccc(OC)cc2)c2ccccc2OC)cc1 (configuration not stated)	-8	4	9	2	42
O=C(Nc1cccc(Cl)c1)c1ccc(F)c(S(=O)(=O)N2CCN(c3ccccn3)CC2)c1	59*	12	33	16	x
O=C(C1=C[C@@H](C2CC2)C[C@@H](OCc2ccc(CO)cc2)O1)N1CCCC1	x	x	x	x	-26
Cn1cnc(CCNC(=O)[C@@H]2[C@@H](CO)[C@@H]3Cn4c(cccc4=O)[C@@H]3N2C(=O)Nc2ccccc2)c1	x	x	x	0	-6
Cc1ccc(-c2ccc([C@@H]3[C@@H](CO)N4CCCCN(C(=O)c5ccncc5)C[C@@H]34)cc2)cc1	x	x	x	-2	x
Cc1[nH]c2ccccc2c1C(=O)CN1CCCCC1C (configuration not stated)	79*	-9	x	x	x
Clc1ccc(CSc2nnc(-c3ccc4c(c3)OCO4)o2)cc1	-23	-7	-35	12	x
O=C1c2ccccc2OC2(C=Cc3ccccc3O2)N1Cc1ccccc1 (configuration not stated)	76*	-6	x	13	x
O=C(Nc1ccccc1)N[C@H]1CC[C@@H](CCNS(=O)(=O)c2ccccc2F)O[C@H]1CO	x	x	x	-22	0
COc1ccc(/C=C/c2nc(N)nc(-c3ccccc3O)n2)cc1OC	55*	-7	13	28	-8
O=C(Nc1nnc(-c2ccccc2)s1)c1cc(S(=O)(=O)N2CCOCC2)c(Cl)cc1Cl	-55	-1	61*	x	x
O=C(Nc1sc2c(c1C(=O)O)CCCCC2)c1ccco1	56*	4	1	x	x
CCOc1ccc(NC(=S)Nc2cccc3cnccc23)cc1	19	-19	-7	8	x
O=C(/C=C/c1ccccc1)NC(NC(=S)Nc1cccc(Cl)c1)C(Cl)(Cl)Cl (configuration not stated)	63*	56*	34	x	x
COC(=O)c1ccc(N=c2sc(C(=O)OC)cc(=O)n2C)cc1	45	7	-6	x	18
O=C(NC(NC(=S)Nc1ccccc1Cl)C(Cl)(Cl)Cl)c1cccc(Cl)c1 (configuration not stated)	76*	15	36	43	x
C/C(=C\c1ccc(Br)cc1)C(=O)c1c(C)cc(C)[nH]c1=O	52*	19	45	44	11
COc1ccc(-c2cc(-c3ccccc3)c(C#N)c(S(C)(=O)=O)n2)cc1	-141	0	-59	x	x
COc1ccc(-c2c(C)nc3c(-c4ccccn4)cnn3c2N)cc1	56*	-71	59*	-159	-42
